# Columns and labels:
# Experiment in all cases: DAPPL (digital affinity profiling via proximity ligation, sequencing); 10 mM Tris-HCl pH 7.5, 50 mM NaCl, 1 mM DTT, 4% glycerol, room temperature, 30 min; GST-TFs on glutathione beads, 16-mer random dsDNA library, 0.1% formaldehyde crosslink after washing; high values mean tight binding
# [1] = molecular target: T1, FEV (Homo sapiens, UniProt Q99581 1-238); conditions: protein: recombinant; tags: N-terminal GST; dsDNA, one strand shown
# T1 sequence: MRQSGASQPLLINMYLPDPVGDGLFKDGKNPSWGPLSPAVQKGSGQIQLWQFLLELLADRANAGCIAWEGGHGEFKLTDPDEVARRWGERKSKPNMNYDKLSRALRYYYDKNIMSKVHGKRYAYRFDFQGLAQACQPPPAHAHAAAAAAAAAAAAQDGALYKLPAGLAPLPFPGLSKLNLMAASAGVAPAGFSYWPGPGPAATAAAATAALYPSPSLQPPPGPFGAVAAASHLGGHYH
# Outline: (§1)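 Human transcription factors were made in yeast as GST fusions, captured on glutathione beads and barcoded with DNA. With a tag-only sample included, the pool was incubated with 200 nmole of a random double-stranded 16-mer DNA library in Tris/NaCl/DTT/glycerol buffer at room temperature for 30 min, then crosslinked with 0.1% formaldehyde after washing, ligated by proximity, amplified and sequenced. For binding signal, each hexamer's read frequency for a factor is divided by its frequency for the tag-only sample.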
# [2] = molecular target: ETV5 (Homo sapiens, UniProt P41161 1-510); conditions: protein: recombinant; tags: N-terminal GST; dsDNA, one strand shown
# Outline: as §1
# [3] = molecular target: HSF1 (Homo sapiens, UniProt Q00613 1-529); conditions: protein: recombinant; tags: N-terminal GST; chain copies: 3; dsDNA, one strand shown
# Outline: as §1
# [4] = molecular target: T2, SPIC (Homo sapiens, UniProt Q8N5J4 1-248); conditions: protein: recombinant; tags: N-terminal GST; dsDNA, one strand shown
# T2 sequence: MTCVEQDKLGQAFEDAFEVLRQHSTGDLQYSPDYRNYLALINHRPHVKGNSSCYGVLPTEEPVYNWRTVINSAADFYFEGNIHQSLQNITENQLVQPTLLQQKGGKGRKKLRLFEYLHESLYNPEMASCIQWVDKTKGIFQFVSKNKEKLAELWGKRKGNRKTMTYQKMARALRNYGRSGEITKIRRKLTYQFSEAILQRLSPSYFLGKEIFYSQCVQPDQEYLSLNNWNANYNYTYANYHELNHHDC
# Outline: as §1
# [5] = molecular target: ELF4 (Homo sapiens, UniProt Q99607 1-663); conditions: protein: recombinant; tags: N-terminal GST; dsDNA, one strand shown
# Outline: as §1
# [6] = molecular target: T3, ELK4 (Homo sapiens, UniProt P28324-2 1-405); conditions: protein: recombinant; tags: N-terminal GST; dsDNA, one strand shown
# T3 sequence: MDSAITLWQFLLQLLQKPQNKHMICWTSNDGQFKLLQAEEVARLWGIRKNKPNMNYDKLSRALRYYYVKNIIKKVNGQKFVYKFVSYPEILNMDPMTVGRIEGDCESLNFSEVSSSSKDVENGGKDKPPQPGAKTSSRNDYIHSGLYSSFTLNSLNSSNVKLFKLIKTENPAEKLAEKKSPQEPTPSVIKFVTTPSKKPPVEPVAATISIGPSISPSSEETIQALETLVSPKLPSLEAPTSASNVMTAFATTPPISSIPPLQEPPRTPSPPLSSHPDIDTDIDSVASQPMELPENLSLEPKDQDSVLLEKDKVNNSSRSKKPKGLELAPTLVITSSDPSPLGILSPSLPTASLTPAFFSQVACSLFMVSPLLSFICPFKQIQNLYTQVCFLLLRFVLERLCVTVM
# Outline: as §1
# [7] = molecular target: T4, ETV2 (Homo sapiens, UniProt O00321 1-342); conditions: protein: recombinant; tags: N-terminal GST; dsDNA, one strand shown
# T4 sequence: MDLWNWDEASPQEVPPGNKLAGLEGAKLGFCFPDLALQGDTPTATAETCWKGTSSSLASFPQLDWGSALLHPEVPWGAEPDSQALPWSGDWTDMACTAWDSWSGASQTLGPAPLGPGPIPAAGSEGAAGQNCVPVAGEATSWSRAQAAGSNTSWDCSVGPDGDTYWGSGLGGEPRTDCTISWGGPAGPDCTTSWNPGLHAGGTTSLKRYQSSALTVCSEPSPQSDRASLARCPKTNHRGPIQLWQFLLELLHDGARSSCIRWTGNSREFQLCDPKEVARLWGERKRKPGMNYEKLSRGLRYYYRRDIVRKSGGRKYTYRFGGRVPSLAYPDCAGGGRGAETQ
# Outline: as §1
# [8] = molecular target: T5, ELF3 (Homo sapiens, UniProt P78545 1-371); conditions: protein: recombinant; tags: N-terminal GST; dsDNA, one strand shown
# T5 sequence: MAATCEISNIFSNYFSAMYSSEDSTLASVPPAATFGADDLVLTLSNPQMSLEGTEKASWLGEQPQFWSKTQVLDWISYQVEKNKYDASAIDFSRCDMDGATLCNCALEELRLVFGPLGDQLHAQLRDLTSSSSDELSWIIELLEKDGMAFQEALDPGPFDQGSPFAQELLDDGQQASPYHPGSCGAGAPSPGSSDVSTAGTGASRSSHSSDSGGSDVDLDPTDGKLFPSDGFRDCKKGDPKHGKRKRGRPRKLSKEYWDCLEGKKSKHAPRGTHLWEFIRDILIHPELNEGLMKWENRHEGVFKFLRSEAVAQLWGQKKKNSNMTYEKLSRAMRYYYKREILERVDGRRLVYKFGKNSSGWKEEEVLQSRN
# Outline: as §1
# [9] = molecular target: CRX (Homo sapiens, UniProt O43186 1-299); conditions: protein: recombinant; tags: N-terminal GST; dsDNA, one strand shown
# Outline: as §1
# [10] = molecular target: ETV1 (Homo sapiens, UniProt P50549 1-477); conditions: protein: recombinant; tags: N-terminal GST; dsDNA, one strand shown
# Outline: as §1
# [11] = molecular target: T6, ERF (Homo sapiens, UniProt P50548 1-548); conditions: protein: recombinant; tags: N-terminal GST; dsDNA, one strand shown
# T6 sequence: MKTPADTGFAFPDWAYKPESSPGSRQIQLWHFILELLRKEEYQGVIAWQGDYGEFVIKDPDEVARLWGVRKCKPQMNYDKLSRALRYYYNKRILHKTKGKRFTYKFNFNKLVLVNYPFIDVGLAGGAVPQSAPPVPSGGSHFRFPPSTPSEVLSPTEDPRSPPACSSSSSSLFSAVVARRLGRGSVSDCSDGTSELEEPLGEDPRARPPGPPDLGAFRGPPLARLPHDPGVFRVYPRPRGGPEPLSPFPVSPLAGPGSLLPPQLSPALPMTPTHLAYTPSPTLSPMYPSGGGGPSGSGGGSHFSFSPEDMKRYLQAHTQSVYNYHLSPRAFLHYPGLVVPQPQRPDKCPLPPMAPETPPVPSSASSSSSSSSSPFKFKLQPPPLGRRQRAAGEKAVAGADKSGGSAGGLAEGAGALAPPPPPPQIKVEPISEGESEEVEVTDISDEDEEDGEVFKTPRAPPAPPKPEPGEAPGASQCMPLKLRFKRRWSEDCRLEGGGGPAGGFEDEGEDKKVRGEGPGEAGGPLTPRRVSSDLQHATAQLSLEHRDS
# Outline: as §1
# [12] = molecular target: T7, ETV3L (Homo sapiens, UniProt Q6ZN32 1-361); conditions: protein: recombinant; tags: N-terminal GST; dsDNA, one strand shown
# T7 sequence: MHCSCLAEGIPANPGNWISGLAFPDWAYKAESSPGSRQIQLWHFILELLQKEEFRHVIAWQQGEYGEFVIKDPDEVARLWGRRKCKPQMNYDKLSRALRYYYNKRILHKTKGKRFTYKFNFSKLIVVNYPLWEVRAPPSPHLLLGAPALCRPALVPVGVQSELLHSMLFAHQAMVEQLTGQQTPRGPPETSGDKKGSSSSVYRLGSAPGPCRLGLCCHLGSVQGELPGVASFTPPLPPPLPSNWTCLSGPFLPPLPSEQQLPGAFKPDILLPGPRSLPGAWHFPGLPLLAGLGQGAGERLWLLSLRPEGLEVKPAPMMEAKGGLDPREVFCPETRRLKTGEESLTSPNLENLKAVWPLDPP
# Outline: as §1
# [13] = molecular target: T8, ETS2 (Homo sapiens, UniProt P15036 1-469); conditions: protein: recombinant; tags: N-terminal GST; dsDNA, one strand shown
# T8 sequence: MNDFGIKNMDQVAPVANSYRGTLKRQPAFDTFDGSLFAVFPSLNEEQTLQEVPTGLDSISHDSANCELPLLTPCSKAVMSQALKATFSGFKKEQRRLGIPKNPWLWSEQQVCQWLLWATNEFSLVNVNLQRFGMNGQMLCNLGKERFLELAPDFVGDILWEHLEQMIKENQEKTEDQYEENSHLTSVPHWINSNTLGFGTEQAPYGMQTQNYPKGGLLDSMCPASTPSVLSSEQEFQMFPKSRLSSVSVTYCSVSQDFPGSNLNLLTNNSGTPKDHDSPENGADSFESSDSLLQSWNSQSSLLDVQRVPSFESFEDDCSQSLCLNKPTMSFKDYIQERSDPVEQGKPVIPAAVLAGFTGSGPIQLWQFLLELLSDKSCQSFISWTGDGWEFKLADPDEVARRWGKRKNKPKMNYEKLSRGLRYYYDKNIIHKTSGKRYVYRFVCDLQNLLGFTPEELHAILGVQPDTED
# Outline: as §1
# [14] = molecular target: T9, SPDEF (Homo sapiens, UniProt O95238 1-335); conditions: protein: recombinant; tags: N-terminal GST; dsDNA, one strand shown
# T9 sequence: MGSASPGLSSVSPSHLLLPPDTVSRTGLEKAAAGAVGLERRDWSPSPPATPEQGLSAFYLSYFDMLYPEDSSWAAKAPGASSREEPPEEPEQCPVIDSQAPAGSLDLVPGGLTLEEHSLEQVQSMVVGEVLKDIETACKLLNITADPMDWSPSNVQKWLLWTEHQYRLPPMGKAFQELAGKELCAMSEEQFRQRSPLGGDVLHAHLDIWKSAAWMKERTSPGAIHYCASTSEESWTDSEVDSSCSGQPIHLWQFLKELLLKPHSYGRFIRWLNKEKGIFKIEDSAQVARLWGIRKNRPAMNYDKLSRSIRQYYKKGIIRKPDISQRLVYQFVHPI
# Outline: as §1
# [15] = molecular target: T10, ETV7 (Homo sapiens, UniProt Q9Y603 1-341); conditions: protein: recombinant; tags: N-terminal GST; dsDNA, one strand shown
# T10 sequence: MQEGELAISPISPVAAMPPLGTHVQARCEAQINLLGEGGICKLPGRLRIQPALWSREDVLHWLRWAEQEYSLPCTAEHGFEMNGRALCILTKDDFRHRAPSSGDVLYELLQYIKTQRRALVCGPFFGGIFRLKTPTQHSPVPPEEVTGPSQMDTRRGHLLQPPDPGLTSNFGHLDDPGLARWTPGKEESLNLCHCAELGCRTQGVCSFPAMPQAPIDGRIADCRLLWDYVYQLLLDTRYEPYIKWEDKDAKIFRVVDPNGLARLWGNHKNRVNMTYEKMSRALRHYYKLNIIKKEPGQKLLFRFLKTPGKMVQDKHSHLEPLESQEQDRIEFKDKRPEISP
# Outline: as §1
# [16] = molecular target: T11, ELF5 (Homo sapiens, UniProt Q9UKW6-2 1-255); conditions: protein: recombinant; tags: N-terminal GST; dsDNA, one strand shown
# T11 sequence: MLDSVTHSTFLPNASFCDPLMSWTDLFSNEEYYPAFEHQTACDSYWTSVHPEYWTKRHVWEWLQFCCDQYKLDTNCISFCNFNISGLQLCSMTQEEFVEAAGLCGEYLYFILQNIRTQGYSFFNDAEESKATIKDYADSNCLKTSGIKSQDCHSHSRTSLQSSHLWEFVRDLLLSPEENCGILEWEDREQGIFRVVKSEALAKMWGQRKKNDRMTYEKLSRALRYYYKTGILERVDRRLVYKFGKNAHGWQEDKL
# Outline: as §1
# [17] = molecular target: T12, ETV3 (Homo sapiens, UniProt P41162-2 1-143); conditions: protein: recombinant; tags: N-terminal GST; dsDNA, one strand shown
# T12 sequence: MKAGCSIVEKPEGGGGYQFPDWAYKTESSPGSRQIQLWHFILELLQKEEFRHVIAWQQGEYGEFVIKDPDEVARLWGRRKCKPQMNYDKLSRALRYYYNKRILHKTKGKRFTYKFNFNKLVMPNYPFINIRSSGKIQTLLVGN
# Outline: as §1
# [18] = molecular target: ETV6 (Homo sapiens, UniProt P41212 1-452); conditions: protein: recombinant; tags: N-terminal GST; dsDNA, one strand shown
# Outline: as §1
# Sequence of ETV6 (P41212 whole entry): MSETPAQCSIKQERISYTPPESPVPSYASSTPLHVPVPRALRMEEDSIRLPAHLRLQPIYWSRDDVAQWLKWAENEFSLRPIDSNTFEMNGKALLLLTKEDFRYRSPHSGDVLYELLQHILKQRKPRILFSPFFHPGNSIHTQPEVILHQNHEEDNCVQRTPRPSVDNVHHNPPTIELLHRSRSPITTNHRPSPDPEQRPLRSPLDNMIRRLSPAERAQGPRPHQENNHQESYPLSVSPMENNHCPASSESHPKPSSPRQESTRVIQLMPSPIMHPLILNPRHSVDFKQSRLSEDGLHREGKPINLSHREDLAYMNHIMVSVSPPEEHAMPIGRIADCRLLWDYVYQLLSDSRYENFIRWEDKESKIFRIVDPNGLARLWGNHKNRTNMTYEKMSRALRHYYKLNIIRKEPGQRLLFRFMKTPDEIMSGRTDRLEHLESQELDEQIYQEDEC
# Sequence of ELF4 (Q99607 whole entry): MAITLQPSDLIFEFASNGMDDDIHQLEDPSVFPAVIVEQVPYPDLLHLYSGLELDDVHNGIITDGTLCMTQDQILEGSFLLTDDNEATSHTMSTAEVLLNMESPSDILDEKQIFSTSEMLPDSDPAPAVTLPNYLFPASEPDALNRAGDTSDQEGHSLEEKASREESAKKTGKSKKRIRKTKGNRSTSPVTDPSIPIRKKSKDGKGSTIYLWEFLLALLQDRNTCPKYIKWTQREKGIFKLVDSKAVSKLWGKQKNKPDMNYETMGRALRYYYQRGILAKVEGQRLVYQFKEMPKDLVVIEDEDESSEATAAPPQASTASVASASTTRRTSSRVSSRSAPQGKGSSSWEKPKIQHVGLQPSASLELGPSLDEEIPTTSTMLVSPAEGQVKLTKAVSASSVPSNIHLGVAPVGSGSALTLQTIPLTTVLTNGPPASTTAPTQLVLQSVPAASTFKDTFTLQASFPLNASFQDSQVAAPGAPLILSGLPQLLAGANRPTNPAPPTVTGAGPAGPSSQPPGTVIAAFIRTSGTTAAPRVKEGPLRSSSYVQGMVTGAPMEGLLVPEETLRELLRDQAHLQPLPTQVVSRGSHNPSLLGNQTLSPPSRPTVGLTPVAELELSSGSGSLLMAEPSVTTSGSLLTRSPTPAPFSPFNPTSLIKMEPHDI
# Sequence of CRX (O43186 whole entry): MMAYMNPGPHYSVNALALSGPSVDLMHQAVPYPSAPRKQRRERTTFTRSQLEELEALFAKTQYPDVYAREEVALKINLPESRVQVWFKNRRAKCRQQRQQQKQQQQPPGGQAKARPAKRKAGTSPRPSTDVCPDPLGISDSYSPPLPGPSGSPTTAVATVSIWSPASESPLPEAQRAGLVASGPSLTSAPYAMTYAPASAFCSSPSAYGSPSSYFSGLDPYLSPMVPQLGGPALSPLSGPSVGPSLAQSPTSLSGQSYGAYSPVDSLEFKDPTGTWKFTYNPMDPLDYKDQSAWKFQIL
# Sequence of ETV5 (P41161 whole entry): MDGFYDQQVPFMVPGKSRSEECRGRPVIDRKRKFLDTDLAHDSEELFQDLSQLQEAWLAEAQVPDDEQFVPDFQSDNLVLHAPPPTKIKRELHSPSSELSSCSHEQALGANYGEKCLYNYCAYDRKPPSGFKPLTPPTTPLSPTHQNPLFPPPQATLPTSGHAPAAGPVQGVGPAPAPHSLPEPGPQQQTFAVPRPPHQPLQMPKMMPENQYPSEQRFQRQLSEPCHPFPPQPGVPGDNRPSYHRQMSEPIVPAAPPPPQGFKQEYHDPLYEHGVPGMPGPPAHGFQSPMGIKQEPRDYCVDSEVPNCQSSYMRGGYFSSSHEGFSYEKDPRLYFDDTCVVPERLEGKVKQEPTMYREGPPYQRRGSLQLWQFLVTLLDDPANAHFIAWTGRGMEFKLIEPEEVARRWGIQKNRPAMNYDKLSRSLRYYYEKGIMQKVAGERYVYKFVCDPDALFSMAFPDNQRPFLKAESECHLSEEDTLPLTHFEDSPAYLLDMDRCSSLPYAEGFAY
# Sequence of HSF1 (Q00613 whole entry): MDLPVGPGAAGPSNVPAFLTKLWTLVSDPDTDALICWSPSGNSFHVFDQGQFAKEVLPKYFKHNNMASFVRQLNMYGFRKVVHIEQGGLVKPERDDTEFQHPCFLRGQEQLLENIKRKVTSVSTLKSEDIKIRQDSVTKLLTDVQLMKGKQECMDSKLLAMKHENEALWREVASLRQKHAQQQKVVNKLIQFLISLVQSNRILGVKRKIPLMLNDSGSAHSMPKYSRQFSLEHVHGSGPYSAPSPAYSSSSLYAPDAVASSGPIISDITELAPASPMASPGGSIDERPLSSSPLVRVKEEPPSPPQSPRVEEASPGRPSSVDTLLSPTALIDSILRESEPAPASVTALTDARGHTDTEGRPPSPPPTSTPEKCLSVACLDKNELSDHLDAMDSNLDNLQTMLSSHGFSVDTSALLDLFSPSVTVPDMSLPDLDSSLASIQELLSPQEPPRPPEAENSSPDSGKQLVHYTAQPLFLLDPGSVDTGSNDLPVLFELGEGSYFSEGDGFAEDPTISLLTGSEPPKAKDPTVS
# Sequence of ETV1 (P50549 whole entry): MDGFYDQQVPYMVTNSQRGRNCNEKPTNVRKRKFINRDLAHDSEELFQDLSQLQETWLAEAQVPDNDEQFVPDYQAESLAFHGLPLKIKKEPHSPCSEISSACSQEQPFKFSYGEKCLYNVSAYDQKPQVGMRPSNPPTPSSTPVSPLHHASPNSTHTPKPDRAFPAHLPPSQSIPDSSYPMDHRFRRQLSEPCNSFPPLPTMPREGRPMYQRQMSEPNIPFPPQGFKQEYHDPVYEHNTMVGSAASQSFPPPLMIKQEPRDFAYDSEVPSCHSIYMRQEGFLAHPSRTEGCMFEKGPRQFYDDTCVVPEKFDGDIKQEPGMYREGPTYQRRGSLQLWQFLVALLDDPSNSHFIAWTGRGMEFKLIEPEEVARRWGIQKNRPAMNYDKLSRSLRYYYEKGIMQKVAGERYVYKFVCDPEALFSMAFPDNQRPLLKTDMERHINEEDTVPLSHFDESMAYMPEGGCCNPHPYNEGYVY
sequence,measurement,setting,value
ATAATA,binding signal,[1],"1.17 fold enrichment (6-mer frequency, TF over GST control)"
same,binding signal,[2],"1.18 fold enrichment (6-mer frequency, TF over GST control)"
same,binding signal,[3],"1.67 fold enrichment (6-mer frequency, TF over GST control)"
same,binding signal,[4],"1.21 fold enrichment (6-mer frequency, TF over GST control)"
same,binding signal,[5],"1.14 fold enrichment (6-mer frequency, TF over GST control)"
same,binding signal,[6],"1.14 fold enrichment (6-mer frequency, TF over GST control)"
same,binding signal,[7],"1.1 fold enrichment (6-mer frequency, TF over GST control)"
same,binding signal,[8],"1.15 fold enrichment (6-mer frequency, TF over GST control)"
same,binding signal,[9],"2.14 fold enrichment (6-mer frequency, TF over GST control)"
same,binding signal,[10],"1.17 fold enrichment (6-mer frequency, TF over GST control)"
same,binding signal,[11],"1.32 fold enrichment (6-mer frequency, TF over GST control)"
same,binding signal,[12],"1.14 fold enrichment (6-mer frequency, TF over GST control)"
same,binding signal,[13],"1.2 fold enrichment (6-mer frequency, TF over GST control)"
same,binding signal,[14],"1.15 fold enrichment (6-mer frequency, TF over GST control)"
same,binding signal,[15],"1.14 fold enrichment (6-mer frequency, TF over GST control)"
same,binding signal,[16],"1.17 fold enrichment (6-mer frequency, TF over GST control)"
same,binding signal,[17],"1.2 fold enrichment (6-mer frequency, TF over GST control)"
same,binding signal,[18],"1.2 fold enrichment (6-mer frequency, TF over GST control)"

# Reference: paper PMC7862700, “An all-to-all approach to the identification of sequence-specific readers for epigenetic DNA modifications on cytosine”
